Source: PubChem
MITF inh – blocks human microphthalmia-associated transcription factor | O75030 | AlphaScreen MITF homodimerization, bead proximity signal | inhibition, % at 2.6 µM | 0.91% of 650,000 active | AID 1259374; in the data active means inhibition above about 50%
Target sequence (O75030 whole entry, looked up): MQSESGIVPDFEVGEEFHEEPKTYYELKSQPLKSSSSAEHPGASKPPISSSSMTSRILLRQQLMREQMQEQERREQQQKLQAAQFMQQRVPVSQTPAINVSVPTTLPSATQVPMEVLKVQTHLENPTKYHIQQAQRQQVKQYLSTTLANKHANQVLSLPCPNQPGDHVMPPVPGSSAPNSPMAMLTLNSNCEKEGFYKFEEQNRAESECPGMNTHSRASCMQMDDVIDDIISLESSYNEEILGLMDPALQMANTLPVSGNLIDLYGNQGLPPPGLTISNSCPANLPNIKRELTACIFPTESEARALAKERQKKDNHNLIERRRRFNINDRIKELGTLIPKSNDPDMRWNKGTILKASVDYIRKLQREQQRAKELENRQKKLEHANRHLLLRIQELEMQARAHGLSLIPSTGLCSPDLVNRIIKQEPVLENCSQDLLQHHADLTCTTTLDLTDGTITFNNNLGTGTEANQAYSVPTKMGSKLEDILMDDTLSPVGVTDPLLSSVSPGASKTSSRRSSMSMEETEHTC
GPR151 activ – human GPR151 activation. 1% of 650,000 active. PathHunter beta-arrestin GPR151 cells, luminescence. activation, % at 11.2 µM. AID 1508602; in the data active means activation above about 4.9%
TEAD-YAP block – TEAD-YAP interaction inhibition. AID 1259422. HEK-TIYL cells, TEAD-Gal4/YAP UAS-luciferase luminescence. 1.4% of 640,000 active. inhibition, % at 9.12 µM; in the data active means inhibition above about 32%
FBW7 act – activators of human E3 ligase FBW7 | AID 1259310 | normalized activity (activation), % at 26.1 µM | 0.13% of 650,000 active | Q969H0 | AlphaScreen FBW7–phospho-cyclin E peptide binding, activator screen; in the data active means normalized activity above about 1.9%;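 further: purified mutant Fbw7 with reduced substrate affinity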
GPR151 confirm – human GPR151 activation, confirmation screen. GPR151 PathHunter beta-arrestin cells, luminescence, 90 min; % of EA-reagent control over plate median. 6,700 tested, under 10 active. AID 1508609. activation, % at 11.2 µM. shares compounds with GPR151 activ;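 active means mean percent activation across replicates above the confirmation screen cutoff of 4.91%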
GPR119 counter – activates human GPR119 in a GPR151 counter-screen; shares compounds with GPR151 activ; GPR119 PathHunter beta-arrestin cells, luminescence, 90 min; 0 = compound-well median, 100 = enzyme-acceptor control; activation, % at 11.2 µM; 0.3% of 6,700 active; AID 1508611;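 active means mean percent activation in the counterscreen above 29.09%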;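 further: counterscreen on off-target GPR119 to flag nonselective hits from the GPR151 activator screen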
Numbers stand for hits; n = inactive; x = no result given. This is a sample that favours compounds with a hit; in the whole collection about 3.5% have one here.

SMILES	MITF inh	GPR151 activ	TEAD-YAP block	FBW7 act	GPR151 confirm	GPR119 counter
Cc1ccc2[nH]c3c(c2c1)CCCC3NC(=O)CCl (stereo unspecified)	n	7.3	88	n	n	n
Cc1ccc(NC(=S)N2CCN(c3ccccn3)CC2)c(C)c1	n	n	n	n	x	x
O=C(Cc1cn(-c2ccc(Nc3ccccc3)nn2)c2ccccc12)NCc1nc2ccccc2[nH]1	n	5.3	n	n	n	n
CN1CCN(C(CNC(=O)Nc2ccc(F)cc2)c2ccc3c(c2)CCN3C)CC1 (stereo unspecified)	n	n	n	n	x	x
Cc1cccc(N2C(=O)NC(=O)/C(=C\c3ccc(N(C)C)c([N+](=O)[O-])c3)C2=O)c1	n	5.6	n	n	n	n
C=CCNC(=O)NC(=O)COC(=O)CC(NC(N)=O)c1ccc(Cl)cc1 (stereo unspecified)	n	4.9	n	n	n	n
CCNC(=O)C1=C2c3ccccc3CC(C)(C)N2C(=O)C1=O	n	6.1	n	n	n	n
COc1ccc(S(=O)(=O)NC(CC(=O)N2CCCCC2)C(C)C)cc1 (stereo unspecified)	n	n	n	n	x	x
COc1ccc2sc(C)[n+](CC(=O)O)c2c1	n	n	n	n	x	x
Cc1ccc(C(=O)ON2C(=O)c3ccccc3C2=O)cc1C	n	7.6	n	n	n	n
Cc1ccc(/C=N/Nc2nnc(Cc3ccccc3)c(=O)[nH]2)o1	n	n	n	n	x	x
CCOc1ccc(NC(=O)C2c3cccc[n+]3CC(=O)N2c2ccccc2O)cc1 (stereo unspecified)	n	5.1	n	n	n	n
Cc1cc(NC(=O)Cn2cnc([N+](=O)[O-])n2)nn1CC(=O)NCc1ccco1	n	5.5	n	n	n	n
Cc1cc(C)n(CC(O)CN(c2cccc([N+](=O)[O-])c2)S(=O)(=O)c2ccccc2)n1 (stereo unspecified)	n	n	n	n	x	x
CCOC(=O)c1c(NC(=O)CSc2nnc(CNC(=O)c3ccc(C)c([N+](=O)[O-])c3)n2CCc2ccccc2)sc2c1CCCC2	n	n	n	n	x	x
COc1cccc(Cn2ccn(Cc3ccccc3)c(=O)c2=O)c1	n	n	n	n	x	x
COC(=O)c1ccc(NC(=O)CC2C(=O)N(c3ccc(F)cc3)C(=S)N2CCc2ccc(OC)c(OC)c2)cc1 (stereo unspecified)	n	n	n	n	x	x
CCCCN(CCCC)S(=O)(=O)c1ccc(NC(=O)c2ccc(NC(C)=O)cc2)cc1	n	n	n	n	x	x
COc1ccc(Cn2nnnc2C)cc1[N+](=O)[O-]	n	n	n	n	x	x
COc1ccc(CN2CCC(N3CCCCC3)CC2)cc1OC	n	n	n	n	x	x
Clc1ccc(C(Cn2ccnc2)OCc2c(Cl)cccc2Cl)c(Cl)c1 (stereo unspecified)	n	10	x	n	n	n
N#CCCN(C(=O)COC(=O)c1ccc(Cl)cc1N)c1ccccc1	n	n	n	n	x	x
C=CCn1c(C)cn2c3c(=O)n(C/C=C/c4ccccc4)c(=O)n(C)c3nc12	n	n	n	n	x	x
CCn1c(=O)c2ccccc2n2c(SCC(N)=O)nnc12	n	6.3	n	n	n	n
CCOC(=O)c1ccccc1NC(=O)c1ccoc1C	n	n	n	n	x	x
SMILES	MITF inh	GPR151 activ	TEAD-YAP block	FBW7 act	GPR151 confirm	GPR119 counter
CCCCOc1ccc2c3c(c(=O)oc2c1)CCC3	n	n	n	n	x	x
COc1ccc(N2CCN(C(=O)c3ccc(OC(C)=O)cc3)CC2)cc1	n	n	n	n	x	x
Cc1ccc2c(CSc3n[nH]c(N)n3)cc(=O)oc2c1	n	n	n	n	x	x
CCOC(=O)C1CCCN(C(=O)/C(C)=C\c2ccccc2)C1 (stereo unspecified)	n	5.3	n	n	n	n
O=C(Nc1ccccc1Br)c1c(O)c2cccc3c2n(c1=O)CC3	n	5.4	n	n	n	n
O=C(NCc1ccccc1)/C(=N\O)c1ccccc1	n	6.2	n	n	n	n
COc1ccc(CCC(=O)Nc2nc3c(s2)C(=O)CC(C)(C)C3)cc1	n	6.5	n	n	n	n
O=C(Nc1cccnc1)c1ccc(Cl)c(Cl)c1	n	n	n	n	x	x
COc1ccc(OCC(=O)N/N=C/c2cc3c(cc2[N+](=O)[O-])OCO3)cc1	n	10	n	n	n	n
Cc1ccc(NC(=S)NC(=O)c2ccccc2Cl)c(Br)c1	n	n	n	n	x	x
